The target of the first assay is SAMD10. Briefly: pooled miR-30 sensor sort-seq; sequence = guide strand. Conditions: shRNA.
As to TGCAGGAGCTTGATTGGCCTGC, the sensor-assay potency score (higher = more potent) was -1.14.
On the same count and under the same terms, the figure for TAAATAATGATGAAAGTGCTTG is -0.363.
Still for that read-out and setting: the same measure for TAGTGGTCAGAGTACAGCCGGC: -1.02; for ATAGTGGTCAGAGTACAGCCGG: -1.22; for TGCTTCTTGAGCCACTTGCAGA: -1.33.
On the same count and under the same terms, the figure for TTGTGCCACATTTTGTCTCTGG is -0.0935; for ATGCTCTCAGCTGACACCGTGT it is -1.22.
For the sequence TAGACGAGGTAGTTGTGGGGAC, the sensor-assay potency score (higher = more potent) was -0.47.
TAAATAAACAGACTCCCTGGGA returned a sensor-assay potency score (higher = more potent) of -0.205.
Same read-out and setting: the same measure for TATGGTACAGGCCATAGTGGTC: -1.37; for TTGTGGGGACAGTGCTTCTTGA: -1.41.
On the same count and under the same terms, the figure for TTACTTCTCATGAATAGAGGGG is 0.161.

A further assay deals with SAMD3. The description is as above. The conditions noted are these: shRNA.
The sequence TGTAACACAGTCGTCCACCTTT had a sensor-assay potency score (higher = more potent) of -0.369.
On the same count and under the same terms, the figure for TAAATCCATCAGAACAGCCTGG is -0.235; for TTGCTCATCATCTTCTATGGGT it is 0.349; for TTCTGCTCTGCTAACATGCATT it is -1.16.
TTTTTCTCCACCAACCAACTGC yielded a sensor-assay potency score (higher = more potent) of -0.0677.
As for TTAACTTCCAACACAGGTGTGG, the sensor-assay potency score (higher = more potent) was found to be 0.183.
Same read-out and setting: the same measure for TTCAACATGTCTTCATCTGTGT: 0.839; for TTGAAATCTATGAACTAGCTCT: 0.87; for TTCTCCACCAACCAACTGCAGA: -1.35.
Still for that read-out and setting: the same measure for TTGTTTCACATTTCTTCTCTGT: 0.377; for TAAAACATAGGACTTCGTCCAC: 0.0328.

The values are drawn from the OligoGym collection.
Further: reference of the scale not given here.
